Test results as given in ChEMBL document CHEMBL4513141, “CO-ADD screening of NIH (USA) - Clinical Collection” (2021).
Measured potencies and affinities stand elsewhere.

Legend:
Klebsiella pneumoniae = settings: Concentration 20 uM; ASSAY_TEST Inhibition of Bacterial Growth; detection method Absorption (OD600); MEDIA CAMHB; plate type 384well; NBS; CORNING #3640; time 18 hr
Candida albicans = settings: 20 µM
Cryptococcus neoformans = settings: Concentration 20 uM; ASSAY_TEST Inhibition of Fungal Growth; detection method Resazurin; Absorption (OD600-OD570); plate type 384well; NBS; CORNING #3640

SMILES	Inhibition (Klebsiella pneumoniae)	Inhibition (Candida albicans)	Inhibition (Cryptococcus neoformans)
CCC(COC(=O)c1cc(OC)c(OC)c(OC)c1)(c1ccccc1)N(C)C.O=C(O)/C=C\C(=O)O (stereo not given)	22.71%	3.77%	-7.66%
Cl.FC(F)(F)c1cccc(N2CCNCC2)c1 [N- (3-TRIFLUOROMETHYLPHENYL)PIPERAZINE HYDROCHLORIDE (TFMPP)]	6.51%	4.36%	-3.92%
Cc1c(OCC(F)(F)F)ccnc1C[S+]([O-])c1nc2ccccc2[nH]1 (stereo not given) [LANSOPRAZOLE]	7.47%	9.31%	-23.82%
Cl.NCCc1ccc(O)c(O)c1 [DOPAMINE HYDROCHLORIDE]	13.84%	-0.19%	-1.49%
O=C1Nc2ccc(Cl)cc2C(c2ccccc2Cl)=NC1O (stereo not given) [LORAZEPAM]	-5.27%	5.15%	-2.1%
CC(C)NCC(O)c1ccc(O)c(O)c1.Cl (stereo not given) [ISOPROTERENOL HYDROCHLORIDE]	6.57%	2.42%	0.22%
CCN(CC)CCOC(=O)C(O)(c1ccccc1)c1ccccc1.Cl	9.09%	3.32%	-7.17%
CC(C)C(=O)Nc1ccc([N+](=O)[O-])c(C(F)(F)F)c1 [FLUTAMIDE]	13.37%	3.45%	1.08%
Cc1ccnc2c1NC(=O)c1cccnc1N2C1CC1 [NEVIRAPINE]	10.08%	2.39%	-2.57%
COC(=O)N1CCN(C(=O)Cc2ccc(Cl)c(Cl)c2)C(CN2CCCC2)C1.O=C(O)/C=C/C(=O)O (stereo not given)	6.19%	2.42%	-1.96%
